Measured values reported in PubChem BioAssay (Tox21).
Several values for one entry are separate records, joined by “and”; a condition that tells them apart may be missing. Equal entries are not always repeated. Inconclusive results are not listed. Some compounds were tested as several samples or in several runs, with calls that do not always agree. Activity calls are given as the source filed them. The call rests on the fitted dose curve.

Assay: qHTS assay for small molecule agonists of the p53 signaling pathway - cell viability (AID 651633); further: nearly all actives have a fitted effect of over 30% in size;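 on activity change, negative = cytotoxicity: p53RE-bla HCT reporter cells with a stable beta-lactamase p53 reporter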
Details: p53RE-bla HCT-116 viability, ATP luminescence, 16 h; series mostly up to 83.3 µM; activity change, negative = cytotoxicity: at the top concentration
Excerpt: National Center for Advancing Translational Sciences [NCATS]
NIH Chemical Genomics Center [NCGC]
U.S. Environmental Protection Agency [EPA]
National Institutes of Environmental Health Sciences [NIEHS]
National Toxicology Program [NTP]
U.S. Food and Drug Administration [FDA]
p53, a tumor suppressor protein, is activated following cellular insult, including DNA damage and other cellular stresses. The activation of p53 regulates cell fate by inducing DNA repair, cell cycle arrest, apoptosis, or cellular senescence. The activation of p53, therefore, is a good indicator of DNA damage and other cellular stresses. […] The activation of the reporter gene under culture conditions can be detected by fluorescence intensity. This cell line was used to screen the Tox21 compound library in a 1536-well plate format and to identify agonists that activate the p53 signaling pathway.
Tox21 Assay Protocol Summary:
The p53RE-bla cells were dispensed at 4,000 cells/5 ul/well in 1536-well black wall/clear bottom plates using a Multidrop dispenser. After the assay plates were incubated at a 37 C/5% CO2 incubator for 5 hours, 23 nL of compounds dissolved in DMSO, positive controls or DMSO only was transferred to the assay plate by a pin tool. The plates were incubated at 37 C for 16 hours. After 1 uL of LiveBLAzerTM B/G FRET substrate was added using a Flying Reagent Dispenser, the plates were incubated at room temperature for 2 hours, and fluorescence intensity was measured by an Envision plate reader.
For cell viability readout that measures cytotoxicity, 4 ul/well of CellTiter-Glo reagent was added into the assay plates using a Flying Reagent Dispenser. After 30 min incubation at room temperature, the luminescence intensity in the plates was measured using a ViewLux plate reader.
On the % scale 0 is the no-effect control and ±100 the full control effect; potency means the concentration at half of the fitted maximal effect.

Structure (SMILES)	Potency	activity change, negative = cytotoxicity
CCCCCCCCCCCCCCCCCCOS(=O)(=O)O	61.1 µM (active)	–
C[C@H](CCC(=O)O)[C@H]1CC[C@H]2[C@@H]3CC[C@@H]4C[C@H](O)CC[C@]4(C)[C@H]3C[C@H](O)[C@]12C	–	-17.6% (inactive)
CC(C)=CCC/C(C)=C/CC/C(C)=C/CO	68.6 µM (active)	–
OCc1cc(C(O)CNCCCCCCOCCCCc2ccccc2)ccc1O (stereo not given)	inactive and 26.6 µM (active)	–
C[C@@H](c1ncncc1F)C(O)(Cn1cncn1)c1ccc(F)cc1F (stereo not given in full)	–	-5.37% (inactive)
COc1ccc(S(=O)(=O)N2C(=O)[C@@](c3ccccc3OC)(N3C[C@H](O)C[C@H]3C(=O)N(C)C)c3cc(Cl)ccc32)c(OC)c1	–	5.05% (inactive)
CC(C)(COC(=O)c1ccccc1)COC(=O)c1ccccc1	–	13.5% (inactive)
O=CC1CC=CCC1 (stereo not given)	–	-11.9% (inactive)
C=C(C)C(=O)OCC	–	10.6% [at 95.3 µM] (inactive)
CCOCC(O)COc1ccc(NC(=O)CC[S+](C)C)cc1 (stereo not given)	–	10.8% (inactive)
CCCCCCCCCOS(=O)(=O)O	–	11.6% (inactive)
CCCCC1=NC2(CCCC2)C(=O)N1Cc1ccc(-c2ccccc2-c2nn[nH]n2)cc1	–	32.7% (inactive)
CCCCCCCCCCCc1ccccc1	–	7.97% (inactive)
O=C1C(O)=C(O)C(=O)C(O)=C1O	–	-8.46% (inactive)
Clc1ccc2c(c1)CCc1cccnc1C2=C1CCNCC1	–	-23.2% (inactive)
O=C(NCCO[N+](=O)[O-])c1cccnc1	–	-7.25% (inactive)
COCC(C)OC(C)=O (stereo not given)	–	-16.5% (inactive)
CCOC(=O)c1cccnc1	–	14% (inactive)
C#C[C@]1(O)CC[C@H]2[C@@H]3CCc4cc(OC5CCCC5)ccc4[C@H]3CC[C@@]21C	–	-22.8% (inactive)
Cc1cc(C(=O)O)ccc1[N+](=O)[O-]	–	-7.34% (inactive)

Structure (SMILES)	Potency	activity change, negative = cytotoxicity
CCN(CC)CCOC(=O)C(c1ccccc1)C1CCCCC1 (stereo not given)	–	19% (inactive)
CCOc1ccc(N)c([N+](=O)[O-])c1	–	-6.56% (inactive)
CO[C@@H]1[C@H](OC(=O)/C=C/C=C/C=C/C=C/C(=O)O)CC[C@]2(CO2)[C@H]1[C@@]1(C)O[C@@H]1CC=C(C)C	inactive	–
O=C(O)c1ccc(-n2nc(-c3ccccc3O)nc2-c2ccccc2O)cc1	13.3 µM (active)	–
C/C=C/C(=O)CC	–	-24.4% [at 17.9 µM] (inactive)
CCCNCC(O)COc1ccccc1C(=O)CCc1ccccc1 (stereo not given)	–	11.8% (inactive)
Cc1oc(-c2ccccc2)nc1CCOc1cccc2c1ccn2CCC(=O)O	–	-11.8% (inactive)
Nc1cccc(S(=O)(=O)c2cccc(N)c2)c1	–	20.6% (inactive)
Cc1oc2c(NC(=O)c3c(Cl)cccc3Cl)cccc2c1C(C)(C)O	–	-16.9% (inactive)
Nc1ccc(N)c2c1C(=O)c1ccccc1C2=O	–	-15.4% (inactive)
CC(CSC(=O)c1ccccc1)C(=O)N1C[C@@H](Sc2ccccc2)C[C@H]1C(=O)O (stereo not given in full)	–	21.2% (inactive)
CC(C)(CO)[N+](=O)[O-]	–	13.9% (inactive)
COc1ccc(C)cc1[N+](=O)[O-]	–	-8.59% [at 95.3 µM] (inactive)
O=C(O)c1ccccc1Cl	–	10.3% (inactive)
O=C1OC(CN2CCOCC2)CN1/N=C/c1ccc([N+](=O)[O-])o1 (stereo not given)	–	7.79% [at 39.1 µM] (inactive)
COc1ccc(C(=O)N2CCN(CC(=O)N3CCOCC3)CC2)cc1	–	8.35% (inactive)
O=P(O)(OCc1ccccc1)OCc1ccccc1	–	-7.63% (inactive)
C=CCOC(=O)CCC1CCCCC1	–	-21.6% (inactive)
CCCCC	inactive	–
Nc1cc(C(=O)O)c(O)c(S(=O)(=O)O)c1	–	18.4% (inactive)
